# Source: ChEMBL document CHEMBL3988442, “University of Dundee, Small-Polar-MMV Screening Library” (2021)
# In all, about 48,000 compounds went through this assay and about 13,000 (27%) showed an effect of 50% or more. Some of the results follow.
# Test system: Wolbachia pipientis
# Test: Anti-Wolbachia Cell-Based Screen
# Type: functional
# Parameters: scale not given: in the data most compounds retested in dose-response had high values
# Conditions: 5 µM
row,Structure (SMILES),Percent Effect
1,CCc1nc(COc2ccc(N(C)C(C)=O)cc2)no1,-47.78%
2,Cc1ccc(C2C3=C(COC3=O)Nc3[nH]nc(C)c32)cc1C (configuration not stated),8.246%
3,COCc1nc(CN2CC(=O)N(C)c3ccccc3C2=O)no1,-2.193%
4,CC(C)(O)c1cn(C2CCN(C(=O)CCC(F)(F)F)CC2)nn1,13.09%
5,COc1cccc(Nc2nc(C3CCNCC3)c3ccccn23)c1.Cl,85.66%
6,COc1ccc(-c2cc3nn(CC(N)=O)c(=O)n3c(C)n2)cc1,110.8%
7,Cc1cnn(CC2CCCCN2C(=O)c2ccnc(N(C)C)c2)c1 (configuration not stated),-6.114%
8,Cc1nc(C)n(CC2CCCN2CCC(=O)N2CCCCC2)n1 (configuration not stated),145.3%
9,CC(=O)N(C)CC(=O)NC1(c2ccc(F)cc2)CCCC1,-10.47%
10,CCOC(C)c1noc(CN2CCN(Cc3cccnc3)CC2)n1 (configuration not stated),-3.385%
11,CC(C)c1nc(CCNC(=O)NCc2ccnc(N(C)C)c2)cs1,6.649%
12,Nc1ccc(C(=O)N2C[C@@H]3CC[C@H](C2)N(Cc2ccccc2)C3)cn1,108.6%
13,Cc1cccc(NC2CCN(C(=O)Nc3cc(F)ccc3F)CC2)n1,100.1%
14,CN(Cc1ccc(C(=O)Nc2sccc2C#N)cc1)Cc1ccno1,-5.875%
15,COc1cc(C)c(CN2CCC3(CC2)[C@H](O)C[C@@H]3OCCN)cc1C,3.65%
16,Cc1cc(NC(=O)CN(C)C2CCCN(c3cccnn3)C2)on1 (configuration not stated),99.52%
17,Cc1cc(N(C)C)nc(N2CC(n3cccn3)C2)n1,-0.4027%
18,CCCN1CCCC2(CCN(Cc3noc(C4CCCC4)n3)C2)C1=O (configuration not stated),-0.09411%
19,CC(C)n1cc2cc(NC(=O)CCS(C)(=O)=O)ccc2n1,-1.641%
20,CNc1ncc(C(=O)N2CCC(c3ccccc3C(=O)O)C2)cn1 (configuration not stated),4.233%
21,COc1ccc(Cl)cc1-n1nc(C2CCCC2)nc1Cn1cnnn1,-18.77%
22,O=C(c1cc(COc2ccc3c(c2)OCO3)[nH]n1)N1CCCO1,-2.662%
23,CC1CN(C(=O)c2cc[nH]c(=O)c2)c2ccccc21 (configuration not stated),6.091%
24,COCc1noc(CN2CC(=O)N(C)c3ccccc3C2=O)n1,-11.96%
25,Cc1ccccc1C(=O)N1CC2(COC(C)(C)OC2)C1,-1.566%
26,CN(C)C(=O)N1CCOCC2(CCN(c3ncccn3)C2)C1.O=C(O)C(F)(F)F (configuration not stated),-1.009%

row,Structure (SMILES),Percent Effect
1,O=C(Nc1ccc(Cl)cn1)C1CCCN(CCc2ccccn2)C1 (configuration not stated),0.2896%
2,Cc1csc(Nc2nccnc2C2CCCN2CC(N)=O)n1 (configuration not stated),113.4%
3,COc1cc2c(cc1OC)CCN(C(=O)Cn1nc(C)cc1C)CC2,0.6612%
4,CCCN(C(=O)c1cnc(C)cn1)c1nc2c(s1)CCc1c-2cnn1C,90.09%
5,O=C(C1CCOCC1)N1C[C@@H]2CN(Cc3ccsc3)CCO[C@@H]2C1.O=C(O)C(F)(F)F,4.767%
6,CC(=O)N1CCC2(CC1)CC(Oc1ccccc1)CO2 (configuration not stated),-5.824%
7,CC(=O)Nc1cccc(C(C)NCC2CCS(=O)(=O)CC2)c1 (configuration not stated),10.2%
8,COCC(=O)N1CC[C@@H]2CN(Cc3cccnc3)S(=O)(=O)[C@@H]2CC1,104.6%
9,CCn1ncnc1C1CC(=O)NCc2nc(N3CCOCC3)sc21 (configuration not stated),112.6%
10,CCCn1cc(C(=O)NCCc2ccc3c(c2)OCO3)c(C)n1,-4.07%
11,CCn1ncnc1C(C)Nc1cc(C)c2ccc(SC)cc2n1 (configuration not stated),-5.818%
12,CCCc1nnc(N2CCN(c3ccccc3F)CC2)o1,104.4%
13,Cc1csc2c(=O)n(CCSc3cnn[nH]3)cnc12,116%
14,Cc1ccc(CN2CCC3(CC(C(=O)NCC4CC4)=NO3)C2)cc1C (configuration not stated),21.96%
15,CCOCC1CN(CC2CC2)Cc2cnn(C)c21 (configuration not stated),-17.33%
16,COc1cccc([C@@H]2CN(C3CCCC3)C[C@H]2C(=O)O)c1,-6.459%
17,CC(C)c1noc(CCCC(=O)N2CCC(Cc3cccnc3)CC2)n1,-13.45%
18,O=C(CC(F)(F)F)NCC(O)c1ccc2ccccc2c1 (configuration not stated),-2.994%
19,CS(=O)(=O)c1nnc(NC(=O)CCc2ccc(Cl)s2)[nH]1,-11.44%
20,O=C(CCc1ccccc1)N1CCN(C(=O)c2ccc[nH]2)CC1,0.009024%
21,CCc1cnc2c(c1NCc1cccc(OC)c1)c(=O)n(C)c(=O)n2C,-3.77%
22,O=C(CSc1nncs1)N1CCN(Cc2ccc(Cl)s2)CC1,-21%
23,Cn1cc(Br)c(=O)c(NS(=O)(=O)c2cc(F)ccc2Cl)c1,-8.345%
24,CC(=O)N(C)CC(=O)Nc1cccc(N2CCN(CC3CC3)CC2)c1,-2.755%
25,CCS(=O)(=O)c1ccc(N2CCC(NC(=O)C(C)SC)CC2)cc1 (configuration not stated),6.219%
26,Cc1csc(C2CCCCN2C(=O)c2cc(C3CC3)[nH]n2)n1 (configuration not stated),105.1%
